# The list is not random: actives were taken first. Their share in the collection is about 4.6%.
# tim23-1 inh: inhibits growth of tim23-1 mutant yeast. S. cerevisiae tim23-1 growth, BacTiter-Glo luminescence, 24 h. inhibition, % at 20 µM. actives 1.3% (n = 330,000);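 active = growth inhibition of the mutant yeast at or above 50%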;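 also: temperature-sensitive mutant grown at 25 °C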
# tim10-1 inh: tim10-1 yeast growth inhibition; inhibition, % at 20 µM; S. cerevisiae tim10-1 ts strain growth, BacTiter-Glo, 24 h; actives 2.2% (n = 330,000);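 active = inhibition of at least 40%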;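 also: mutant grown at 25 °C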
# TIM10 inh: TIM10 yeast growth inhibition; S. cerevisiae TIM10 strain growth, BacTiter-Glo luminescence, 24 h; inhibition, % at 10 µM; actives 1.4% (n = 330,000); AID 463195;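 active = inhibition of 40% or more at the single tested concentration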;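 also: wild-type TIM10 isogenic control strain grown at permissive 25 °C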
# NALP3 yeast inh: NALP3 inhibition in yeast | Yeast reconstituted NLRP3/ASC/caspase-1, beta-gal luminescence, 24 h | actives 0.39% (n = 330,000) | inhibition, % at 10 µM | AID 2825;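 active = inhibition of 50% or more; inactive = inhibition below 50%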
# SKKanGAS inh: blocks kanamycin growth of S. pyogenes SKKanGAS strain. BacTiter-Glo, 6 h. actives 1.3% (n = 300,000). inhibition, % at 7.5 µM;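 active = mean replicate score, as percent of positive control median, at least 50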;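 also: strain carries kanamycin resistance gene driven by streptokinase promoter and grows in 40 µg/ml kanamycin; loss of luminescence reflects streptokinase promoter inhibition or plain growth inhibition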
# tim10-1 conf: tim10-1 yeast growth inhibition, confirmed. actives 56% (n = 7,400). AID 463213. S. cerevisiae tim10-1 ts strain growth, BacTiter-Glo, 24 h. shares compounds with tim10-1 inh. inhibition, % at 20 µM;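 active = inhibition of yeast growth at or above a set limit in either of two repeat tests at 20 µM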;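 also: tim10-1 mutant grown at permissive 25 °C to find synthetic lethal compounds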
# TIM10 conf: TIM10 yeast growth inhibition, confirmed; actives 63% (n = 4,600); AID 463215; S. cerevisiae tim10 strain growth, BacTiter-Glo luminescence, 24 h; inhibition, % at 10 µM; shares compounds with TIM10 inh;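 active = inhibition of yeast growth at or above a set limit in either of two replicates at 10 µM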; also: this counterscreen used the strain with wild-type TIM10
# tim23-1 confirm: confirmation of tim23-1 mutant yeast growth inhibitors | actives 83% (n = 4,400) | S. cerevisiae tim23-1 growth, BacTiter-Glo luminescence, 24 h | inhibition, % at 20 µM | shares compounds with tim23-1 inh;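 active = inhibition above about 39% in either of two replicate wells at 20 µM, limit read from the data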;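 also: temperature-sensitive tim23-1 mutant grown at 25 °C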
# Numbers stand for hits; - = inactive; ? = inconclusive; . = not tested or not shown.
SMILES,tim23-1 inh,tim10-1 inh,TIM10 inh,NALP3 yeast inh,SKKanGAS inh,tim10-1 conf,TIM10 conf,tim23-1 confirm
O=C(CCCN1C(=O)/C(=C\c2ccco2)SC1=S)Nc1ccc2ccccc2c1,78,44,-,-,-,39,.,70
Cc1ccc(NC(=O)c2cnn(-c3ccccc3)c2C)cc1,-,-,-,-,-,.,.,.
COc1ccc(N2CCN(CCNC(=O)CCC(=O)NNc3nc4ccccc4c4nc(C)nn34)CC2)cc1,-,-,-,-,-,.,.,.
O=S(=O)(NCCSCc1ccc(Cl)c(Cl)c1)c1ccc2c(c1)OCCO2,55,47,53,-,-,33,36,49
OCCCNc1nc(-c2ccc(Br)cc2)nnc1-c1ccc(Cl)cc1,54,42,-,-,-,31,.,59
CCc1c(O)cc2n(c1=O)-c1ccc(Cl)cc1C2(C)C,52,44,42,-,-,34,-,49
Cc1cc(C(=O)CN2C(=O)c3ccccc3S2(=O)=O)c(C)n1-c1ccccc1,-,-,-,-,-,.,.,.
COc1ccccc1C/C(N)=N/OC(=O)/C=C/c1ccccc1,75,53,83,-,-,33,83,76
Cc1cc(C(=O)COC(=O)c2cccc(NS(C)(=O)=O)c2)c(C)n1CC1CCCO1 (configuration not stated),-,-,-,-,.,.,.,.
CNC(=S)N/N=C/c1cn(Cc2c(F)cccc2Cl)c2ccccc12,51,47,57,-,-,37,-,40
Cc1cc(C)c2nc(NNC(=O)c3ccc(S(=O)(=O)N4CCCCC4)cc3)sc2c1,-,-,-,-,?,.,.,.
COc1cc(/C=C2\C(=N)N3N=C(N4CCOCC4)SC3=NC2=O)ccc1OC(=O)c1ccccc1,-,-,-,-,-,.,.,.
O=C(/C=C/c1c(Cl)cccc1Cl)n1cccn1,60,56,41,-,-,57,55,85
CN(C)Cc1ccccc1C(O)(c1ccccc1)c1ccccc1,-,-,-,-,-,.,.,.
COC(=O)C(C)Nc1cccc(Br)c1 (configuration not stated),-,-,-,-,-,.,.,.
CC1CC2(CCCCC2)N2C(=O)C(=O)c3cccc1c32 (configuration not stated),69,42,-,-,-,52,.,79
O=C(CC1C(=O)NCCN1Cc1cccc(F)c1)NCCCCCN1CCOCC1 (configuration not stated),-,-,-,-,-,.,.,.
COC(=O)N/N=C/c1sc(N2CCCCC2)nc1-c1cccs1,53,45,-,-,-,33,.,47
O=[N+]([O-])c1c(Nc2ccccn2)cc(Cl)c2nonc12,94,94,95,-,-,94,100,96
O=C(Nc1ccc(Cc2ccncc2)cc1)c1ccc([N+](=O)[O-])o1,71,67,45,-,-,59,43,58
CCOC(=O)c1ccc(NC(=O)CCC2COc3ccccc3O2)cc1 (configuration not stated),53,41,-,-,-,36,.,48
CC(=O)c1c(C)[nH]c(C(=O)Nc2ccc(C)cc2Br)c1C,-,-,-,-,-,.,.,.
NNC(=O)c1cc2c(s1)-c1cc(Cl)ccc1SC2,55,57,-,-,-,44,.,49
O=C(c1cccs1)N1CCN(c2cc(Cl)ccc2Cl)CC1,-,-,-,-,-,.,.,-
N/C(=N\OC(=O)CCC1CCCC1)c1ccc(Br)cc1,66,68,83,-,-,50,72,61

# Screening data from PubChem BioAssay.
